Screen size: about 300,000 compounds; about 2,700 (0.9%) were called active.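 Rule for the calls: active = mean inhibition of at least 30% with at least half of replicates also reaching 30%; inconclusive = no clear call, values can overlap the other calls; inactive = the rest.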 Many of the other results were omitted from the sample, so actives are more common in it than they were.
Each molecule was assayed against Golgi-associated PDZ and coiled-coil motif-containing protein (Homo sapiens) (UniProt Q9HD26) (assay: blockade of CAL PDZ-reporter peptide interaction – biochemical, fluorescence polarization, untagged CAL PDZ, HTS, primary screen (AID 602252;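 note: 0% = DMSO neutral control and 100% = excess unlabeled competitor peptide PRC23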)). Details: purified CAL PDZ, TMR-peptide fluorescence polarization, 1 h; at 24.9 µM; stronger effect = higher value.

inhibition, active:
C=Cn1c(C(=O)O)ccc1-c1ccc(OC)cc1 37.7%
C=CCC[C@H](Cc1ccc(F)cc1)C(=O)OC[C@@H](NC(=O)[C@@H](CC=C)CC(=O)N[C@H](CO)Cc1ccccc1)C(C)(C)C 40.2%
Cc1cc(C)c2c(-n3cccc3)c(C(=O)NNS(=O)(=O)c3ccc(F)cc3)sc2n1 44.4%
Cn1cccc1/C=C1\SC(=S)N(NC(=O)c2ccc(Cl)cc2)C1=O 64.1%
CCOC(=O)c1sc2nc(CSc3ccccc3)[nH]c(=O)c2c1C 82.4%
Cc1ncoc1C(=O)NCCC(c1ccccc1)c1ccccc1 56.7%
COCCN1C(=O)c2oc3c(C)cc(C)cc3c(=O)c2C1c1cccc(O)c1 (stereo not given) 47.9%
N#CCCN1CCN(S(=O)(=O)c2ccc(S(=O)(=O)NC3CCCCC3)cc2)CC1 49.3%
O=C(CNC(=O)c1ccccc1F)OCC(=O)c1c[nH]c2ccccc12 53.7%
Cc1nc2c(c(C)nn2-c2ccccc2)c(C)c1C 45.7%
O=C(OCC(=O)N1CCOCC1)c1ccc(N2CCOCC2)c([N+](=O)[O-])c1 53.8%
O=C(Cn1cnc2cc([N+](=O)[O-])ccc2c1=O)NC(=O)NCc1ccccc1 65.7%
Cc1c(NC(=O)CCCOc2ccccc2)cccc1[N+](=O)[O-] 47.4%
CC(=O)c1ccc(OCC(O)CN2CCN(S(=O)(=O)c3cccc(Br)c3)CC2)cc1 (stereo not given) 35%
CCC(Oc1ccccc1C)C(=O)Nc1ccc(S(=O)(=O)Nc2cc(C)on2)cc1 (stereo not given) 71.5%
COc1ccccc1NC(=O)Nc1nnc(Cc2ccc(F)cc2)s1 54%
CCCCn1c(=S)[nH]c2cc(S(=O)(=O)N3CCCCC3)ccc21 1.64%

inhibition, inactive:
CN(Cc1ccccn1)Cc1nc(-c2ccc(Cl)cc2)no1 -1.29%
CCOC(=O)c1c(-c2cccc(C)c2)csc1NC(=O)c1c(-c2ccccc2)noc1C -0.763%
COc1ccc(S(=O)(=O)N2CCc3ccccc32)cc1C(=O)Nc1cc(S(C)(=O)=O)ccc1Cl -5.31%
O=C(c1cccc(S(=O)(=O)N2CCCCCC2)c1)N1CCN(Cc2ccccc2)CC1 -6.1%
CCN(CC)CCCNC(=O)c1ccc2c(=O)n(Cc3ccc4c(c3)OCO4)c(=S)[nH]c2c1 -3.92%
O=C(N/N=C/c1ccc(OC(=O)c2ccccc2Cl)cc1)c1ccc(O)cc1 -4.63%
O=C1/C(=C\c2ccc(O)cc2)CCC1CNc1ccc(Cl)cc1 (stereo not given) -2.09%
Cn1c(SCC(=O)Nc2ccc(Br)cc2F)nnc1-c1ccco1 -0.672%
C/C=C/c1ccc(OCC(=O)NNC(=O)CN(C)S(=O)(=O)c2ccc(C)cc2)c(OC)c1 -0.216%
CSc1ncnc2c1ncn2CC(=O)C1CCC2C3CCC4=CC(=O)CCC4(C)C3CCC12C (stereo not given) 2.07%
COc1ccc(C2CC(=O)NC(=O)C2)cc1 -5.54%
O=C(CSc1nc2ccccc2c(=O)n1Cc1ccc(F)cc1)NCC1CCCO1 (stereo not given) 0.714%
COC(=O)Cc1c(-c2[nH]c3ccccc3c2CC(=O)OC)[nH]c2ccccc12 -2.69%
COc1cccc(C(=O)N2CCCC(CCC(=O)NCc3ccc(F)c(F)c3)C2)c1 (stereo not given) -10.1%
O=C1NCC(Nc2ccccc2)C(=O)N1 (stereo not given) 1.56%
Cc1ccc(C(=O)Nc2ncccc2C)cc1S(=O)(=O)N1CCOCC1 -3.36%
COc1cc(C(=O)NC2CCN(C)CC2)ccc1Nc1ncc2c(n1)N(C1CCC(O)CC1)CCC(=O)N2C (stereo not given) -0.543%
CC(=O)Nc1ccc(NC(=O)COc2ccc(-c3ccccc3)cc2)cc1 -4.37%
CC(C)(C)C(=O)Nc1cccc(-c2ccc[nH]2)n1 -1.63%
CCCCCCn1c(SCC(=O)c2ccccc2)nc2c1c(=O)[nH]c(=O)n2C -0.797%
O=c1ccnc(Nc2ccc(Cl)cc2)[nH]1 -6.21%
O=C(CSC(=S)N1CCOCC1)c1ccccc1 0.137%
CCCCCc1ccc(-c2cn(Cc3ccc4ccccc4c3)nn2)cc1 -1.31%
NN=C(NN=Cc1ccccc1)c1ccccc1 -2.94%
COC(=O)[C@]1(Cc2ccccc2)N[C@H](CN(C)S(=O)(=O)c2ccc(F)cc2)[C@@H]2C(=O)N(Cc3ccccc3)C(=O)[C@@H]21 -4.16%
CC(C)[C@@H](C(=O)OCC(=O)c1ccc2c(c1)NC(=O)CO2)N1C(=O)c2ccccc2C1=O -3.95%
NS(=O)(=O)c1ccc(CNC(=O)c2cccc(S(=O)(=O)N3CCc4ccccc43)c2)cc1 -0.134%
CCn1c(SCC(=O)Nc2ccc3c(c2)OCCO3)nnc1-c1ccncc1 -1.31%
O=C1NC[C@@H](c2ccccc2)OC(=O)[C@H](Cc2ccc(F)cc2)CC/C=C/C[C@H]1CC(=O)N(CCO)Cc1ccccc1 -2.15%
O=C1OC(Oc2ccc(Br)cc2)(c2ccccc2)c2ccccc21 (stereo not given) -1.95%
O=C(COC(=O)CNC(=O)c1ccccc1F)NCC(F)(F)F -0.464%
Cc1ccc2nc(C)cc(N/N=C/c3ccc(F)cc3)c2c1 -0.859%
Cc1csc(SCC(=O)N(c2ccccc2)C(C)C)n1 -3.25%
CC1CCCCC12NC(=O)N(CC(=O)OCc1c(F)cccc1Cl)C2=O (stereo not given) -9.25%
O=C1CN(C(=O)COC(=O)/C=C/c2ccc(F)cc2)c2ccccc2N1 -2.46%
COc1ccc(-c2ccc3c(c2)[C@@H]2C[C@H](N(C)S(=O)(=O)c4ccccc4)[C@H]([C@H](C)O)C(=O)N2CC3)cc1 -5.77%
O=C(Cc1cccs1)N/N=C/c1ccc(OCc2ccccc2)cc1 -1.99%
CN(C(=O)c1cccc(NC(=O)Cc2ccc([N+](=O)[O-])cc2)c1)C1CCC1 -2.37%
O=C(CSc1nnc(CN2CCCC2)n1-c1ccc(F)cc1)c1ccc2c(c1)OCO2 -2.04%
CC(C)NC(=O)Nc1cccc2c1O[C@@H](CN(C)S(=O)(=O)c1ccc(F)cc1)[C@@H](C)CN([C@H](C)CO)C2=O -0.185%
CSc1ccccc1NC(=O)c1cnc2sc(C)cn2c1=O -2.14%
O=C(N[C@H]1C/C=C\C(c2cccc(F)c2)N(Cc2ccccc2)C(=O)C1)OCC1c2ccccc2-c2ccccc21 (stereo not given in full) -1.43%
CCOc1ccc(-c2nc(C)sc2CC(=O)O)cc1 -0.665%
CCCCNC(=O)C(C)N(CCN(C)C)C(=O)CCCN1C(=O)NC(c2ccc(Cl)cc2)C(C(=O)OCc2ccccc2)=C1C (stereo not given) -4.12%
CCOC(=O)c1ccccc1NC(=O)CSc1nc2c(sc(=S)n2CC)c(=O)[nH]1 -5.33%
O=C(CSc1nc2ccccc2c(=O)n1-c1ccccc1F)N1CCOCC1 -2.27%
CCC(CO)Oc1cc(NC(=O)c2cccc3ccccc23)c2ncn(C(C)C)c2c1 (stereo not given) -1.65%
CCc1cc(C(=O)Nc2nnc(C3CC3)s2)sc1C -1.8%
O=C1c2oc3ccccc3c(=O)c2C(c2cccc(O)c2)N1c1ccccn1 (stereo not given) -1.77%
Cc1ccc(NC(=O)CCC(=O)N2CCC(c3ccccc3)=N2)cc1S(=O)(=O)N1CCCCC1 -3.11%
CS(=O)(=O)N(CC(=O)Nc1ccc(F)cc1)C1CCCCC1 -14.6%
CN(C(=O)c1cccc(NC(=O)Cc2ccc(NC(=O)C3CCCN(C(=O)C4CCCC4)C3)cc2)c1)C1CCC1 (stereo not given) 4.34%
O=C(Cc1ccc(S(=O)(=O)N2CCOCC2)s1)Nc1ccc(Br)c(C(F)(F)F)c1 -2.21%
CC(C(=O)N1CCOCC1)N1c2cccc3cccc(c23)S1(=O)=O (stereo not given) 0.599%
O=S(=O)(NCCc1ccccn1)c1cc(Cl)cc(Cl)c1O -0.874%
COc1cccc(NC(=O)N2CCC(NC(=O)C(Cc3cccc(C)c3)NC(C)=O)CC2)c1 (stereo not given) -5.2%
CC(C)(C)NS(=O)(=O)NC(=O)C1=C(N2CCCC2)COC1=O -3.4%
COc1cccc(/C=C2/SC(=S)N(CC(=O)NC3C=CS(=O)(=O)C3)C2=O)c1 (stereo not given) -6.25%
CN(CCc1ccccc1)C(=O)c1cccc(NC(=O)Cc2cccc(NC(=O)C3CCCN(C(=O)CCc4ccccc4)C3)c2)c1 (stereo not given) -1.89%
COc1ccc(-c2ccc3c(c2)C2CC3CCN2CCC#N)cc1 (stereo not given) -7.19%
CC(NCCO)C(=O)C12CC3CC(CC(C3)C1)C2 (stereo not given) 4.83%
COc1ccc(Cl)cc1C=CC=Nc1ccc(S(N)(=O)=O)cc1 1.96%
C=CCCC(=O)N1C[C@H]2CON(C)[C@H]2C[C@H]1c1cccc(Nc2ccccc2)c1 1.45%
CC(=O)OCC1(O)CC23CCC4c5ccoc5CCC4(C)C2CCC1C3 (stereo not given) -3.61%
CCOC(=O)c1c(NC(=S)NC)sc2c1CCCC2 2.4%
COc1cc(OC)cc(-c2cc3ccc(F)cc3cn2)c1 -1.91%
CCc1ccc(OC(C)C(=O)Nc2ccc(S(=O)(=O)Nc3cc(C)on3)cc2)cc1 (stereo not given) -5.02%
COc1ccc(CNCCCNCc2ccc(OC)c(OC)c2)cc1OC 2.4%
CCN(CC)C(=O)[C@H]1C[C@H](CC(=O)NCC23CC4CC(CC(C4)C2)C3)C(=O)N2CCc3c([nH]c4cc(CCC(=O)N(C)C)ccc34)[C@]12C -1.84%
O=C(Nc1ccc(NC(=O)c2ccccc2F)cc1)c1ccccc1F 4.51%
O=C1NC(c2ccc(-c3ccccc3[N+](=O)[O-])o2)C(C(=O)c2ccc(Cl)cc2)C(O)(C(F)(F)F)N1 (stereo not given) -0.998%
CN(C)S(=O)(=O)c1cccc(NC(=O)COc2ccc3ccccc3c2)c1 -3.42%
CCOC(=O)c1c(-c2ccccc2)csc1NC(=S)NC(=O)c1ccccc1 -5.36%
